Results on 4 molecules are retold here after PubChem BioAssay AID651956 (Broad Institute, 2012).

SMILES strings stand for the structures. Entries with a potency or affinity are not part of this list. Records with an inconclusive call do not appear. A number with no mark means an inactive call.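 Rule for the calls: active = in every test run, a fitted half-maximal concentration for signal decrease at or below twice the highest tested concentration; inconclusive = runs disagree, flat 30 to 70% decrease, or poor fit; inactive = the rest.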

A short description of this assay: activation of miR-122 Renilla sensor silencing – cell-based, Huh7 psiCHECK-miR122, Renilla luciferase, cherry-picked, dose response (AID 651956).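 Note: 0% = median neutral control wells and -100% = median positive control wells.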 The note with it: Huh7 psiCHECK-miR122 Renilla luciferase reporter, 48 h; series mostly up to 35 µM; activity change, negative = signal decrease: at the top concentration. On the technique in general: In a reporter assay the amount or activity of a reporter protein is the signal.
For `O=C1NC(=O)N(CCC2=CCCCC2)C(=O)/C1=C\c1cccs1`, the “activity change, negative = signal decrease” value was -3.02%.

Regarding `O=C(c1ccco1)c1cn(Cc2ccccc2Cl)c2ccccc12`, the “activity change, negative = signal decrease” value is 60.4%.

As for `COc1ccc2c(c1)c(CCN)c(C)n2Cc1ccccc1`, the “activity change, negative = signal decrease” value is -25.7%.

Turning to `COc1ccc(C2SCC(=O)Nc3c2c(=O)[nH]n3C2CCCCCC2)cc1` (centres undefined), the “activity change, negative = signal decrease” value is -13%.
